Screens deposited in PubChem by National Center for Advancing Translational Sciences (NCATS).
GCN5L2 inh: blocks human GCN5L2 histone acetyltransferase; Q92830; GCN5L2 HAT assay, ThioGlo1 CoA-SH fluorescence; Potency, µM (series often up to 58.9 µM), without a hit: at the top dose activity change, negative = inhibition, actives largely listed as inhibitors; hit rate 0.21% among 390,000; AID 504327; also: potency is read from the fitted curve at half-maximal effect; % is scaled to controls: 0 for no effect and ±100 for the full control effect
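Fluorescence readout, Ex340nm/Em540nm: ThioGlo1 (50uM final) reacts with free CoA thiol released as 20nM GCN5L2 acetylates H3(1-25) peptide (75uM) using acetyl-CoA (70uM). Compound and enzyme sat 15 min beforehand; 20 min room-temperature reaction.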
PI5P4Ka inh: blocks human PI5P4K alpha kinase activity; max response, %; PI5P4Kalpha enzyme, ADP-Glo luminescence, 60 min; stronger effect = lower value; hit rate 1.2% among 330,000; AID 652105; P48426; active = max response of -50% or lower; inconclusive = between -30% and -50%; inactive = -30% or higher; also: value at the top dose of about 77 µM; % is scaled to controls: 0 for no effect and ±100 for the full control effect
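ADP-Glo luminescence end-point read after a 60 min room-temperature kinase reaction of PI5P4Kalpha plus substrate, initiated with ATP at 5 microM final. Buffer: 0.038 M HEPES pH 7.4, EGTA, 0.1% CHAPS, 5% DMSO.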
HP1b binding inh: blocks HP1-beta chromodomain binding to methylated histone tails | Potency, µM (titrated, usually from 114 µM), without a hit: at the top dose activity change, negative = inhibition, usual class: inhibitors | AlphaScreen HP1-beta / biotin-H3K9me3 peptide binding | P83916 | hit rate 0.56% among 390,000; also: potency is read from the fitted curve at half-maximal effect; nearly all actives have a fitted effect of over 70% in size
Target sequence (P83916 whole entry, looked up): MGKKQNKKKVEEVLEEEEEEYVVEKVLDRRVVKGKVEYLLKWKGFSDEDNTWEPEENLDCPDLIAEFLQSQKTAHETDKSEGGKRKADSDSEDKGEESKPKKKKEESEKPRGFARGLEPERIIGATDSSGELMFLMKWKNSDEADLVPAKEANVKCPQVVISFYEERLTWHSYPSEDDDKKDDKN
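HP1-beta protein (50 nM final) preincubated 30 min at room temperature with biotinylated H3(1-18)K9me3 peptide (50 nM) in PBS pH 7.4, 0.01% Tween-20, then compound added for 30 min. AlphaScreen streptavidin donor/nickel chelate acceptor beads (10 ug/mL final), 30 min dark, luminescence read.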
BAZ2B inh: inhibitors of human BAZ2B bromodomain; Q9UIF8; AlphaScreen BAZ2B-H3K14Ac peptide displacement; Potency, µM (series often up to 114 µM), for the others: at the highest dose activity change, negative = inhibition, usual class: inhibitors; hit rate 4.4% among 360,000; AID 504333; also: potency is read from the fitted curve at half-maximal effect; % is scaled to controls: 0 for no effect and ±100 for the full control effect; nearly all actives have a fitted effect of over 60% in size
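Protein-peptide AlphaScreen: BAZ2B 50 nM, b-H3K14Ac 50 nM, 1x PBS pH 7.4 + 0.01% Tween-20. Preincubation 30 min RT; cpd 30 min RT (top 110 uM); beads 20 min RT, light-protected.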
JMJD2A Tudor inh: JMJD2A Tudor domain (human) inhibition; AID 504339; hit rate 4.4% among 390,000; AlphaScreen JMJD2A-Tudor / H3K4me3 peptide binding; Potency, µM (titrated, usually from 114 µM), inactives show top-dose activity change, negative = inhibition, usual class: inhibitors; O75164; also: potency is read from the fitted curve at half-maximal effect; % is scaled to controls: 0 for no effect and ±100 for the full control effect; nearly all actives have a fitted effect of over 50% in size
PLK1 PBD block: blocks phosphopeptide binding to human PLK1 polo-box domain; hit rate 2.8% among 360,000; AID 720504; P53350; Potency, µM, for the others: max response, negative = inhibition, actives largely listed as inhibitors; Plk1 PBD binding of FITC phosphopeptide, fluorescence polarization; also: potency is read from the fitted curve at half-maximal effect; series mostly up to about 57 µM; % is scaled to controls: 0 for no effect and ±100 for the full control effect; nearly all actives have a fitted effect of over 65% in size
Target sequence (P53350 whole entry, looked up, the tested form may be a part): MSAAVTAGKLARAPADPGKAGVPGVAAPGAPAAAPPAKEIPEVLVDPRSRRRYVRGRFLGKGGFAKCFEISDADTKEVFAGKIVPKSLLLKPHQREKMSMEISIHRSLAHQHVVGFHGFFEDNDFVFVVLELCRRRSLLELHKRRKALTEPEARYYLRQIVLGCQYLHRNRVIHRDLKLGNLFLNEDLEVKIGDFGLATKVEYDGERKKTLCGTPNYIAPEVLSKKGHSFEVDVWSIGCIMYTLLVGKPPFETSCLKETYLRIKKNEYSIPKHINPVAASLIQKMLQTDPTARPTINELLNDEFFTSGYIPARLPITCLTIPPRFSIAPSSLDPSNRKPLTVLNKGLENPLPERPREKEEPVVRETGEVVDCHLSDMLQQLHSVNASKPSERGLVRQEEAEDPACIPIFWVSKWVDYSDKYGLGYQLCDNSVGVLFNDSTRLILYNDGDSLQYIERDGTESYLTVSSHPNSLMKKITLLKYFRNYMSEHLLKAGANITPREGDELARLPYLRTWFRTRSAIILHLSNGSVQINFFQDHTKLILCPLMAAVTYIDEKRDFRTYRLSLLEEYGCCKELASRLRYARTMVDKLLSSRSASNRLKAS
ADP-Glo counter: interferes with ADP-Glo detection without enzyme present; shares compounds with PI5P4Ka inh; AID 743285; ADP-Glo detection counter-screen, luciferase luminescence, no enzyme; 1,100 tested, under 10 active; Potency, µM (doses to about 76.9 µM), for inactives: at the top dose activity change, negative = inhibition, most hits filed as inhibitors
The depositor's hits bear a star; ? = inconclusive; nt = no result shown; [ ] = another dose, or the depositor's remark. Compounds with a hit are over-represented: about 7% of the library has one in this group of screens. Unless noted, calls follow the shape of the dose curve; as a rule, active = well fitted curve in the direction sought with a large enough effect; inconclusive = small, poorly fitted or top-dose-only effect, or another doubt; inactive = no such curve, though single readings can be large; an effect the other way counts as inactive or inconclusive.

SMILES | GCN5L2 inh | PI5P4Ka inh | HP1b binding inh | BAZ2B inh | JMJD2A Tudor inh | PLK1 PBD block | ADP-Glo counter
CC(=O)C1=CCC(c2cccc3ccccc23)N(S(=O)(=O)c2ccc(C)cc2)C1 (centres undefined) | nt | 10.1 | nt | nt | nt | -6.3% | nt
CNC(=S)N=Nc1c(O)[nH]c2ccccc12 | -3.6% | 1.2 | 8.4% | -2.2% | -17.7% | -9.3% | nt
Cc1sc(NC(=O)C2C3CCC(C3)C2C(=O)O)c(C(N)=O)c1-c1ccc(C(C)(C)C)cc1 (centres undefined) | -1.1% | -8.3 | -7.7% | -29.3% | -14.0% | ? | nt
CCc1sc(C(=O)NNC(=O)c2cncc(Br)c2)cc1C | -11.1% | -2.9 | 40.5% | nt | -10.3% | -7.6% | nt
COc1ccc(OC)c(S(=O)(=O)N2CCC(C(=O)N3CCCCCC3)CC2)c1 | -6.8% | 1.9 | 29.1% | 9.2% | 7.4% | 1.8% | nt
Cc1ccc(C(CCN(Cc2ccccc2)C(=O)c2ccco2)c2ccco2)cc1 (centres undefined) | ? | -57.6* | -4.6% | 31.6µM* | 20µM* | -26.2% | -2.5%
COc1cc(O)c(C(CCN2CCCC(C)C2)c2ccc3c(c2)OCO3)c(OC)c1 (centres undefined) | 3.8% | -6.3 | -18.8% | -29.3% | -35.5% | -0.4% | nt
O=C(NCc1ccco1)c1ccc([N+](=O)[O-])o1 | -18.7% | -63.5* | ? | 44.7µM* | 56.2µM* | ? | 0.9%
CCC1CCCCN1C(=O)Cn1nc([N+](=O)[O-])c(Cl)c1C (centres undefined) | -2.9% | -50.4* | 14.1% | -7.1% | -27.0% | -14.0% | -1.4%
COc1ccc(NC(=O)CSc2nnc(-c3ccco3)c(-c3ccco3)n2)cc1OC | -10.9% | -52.1* | ? | -9.4% | ? | ? | -1.0%
Cc1ccc(S(=O)(=O)N(CC(=O)Nc2ccccc2C(=O)O)c2ccccc2C)cc1 | -5.1% | -50.6* | 41.1% | -20.9% | -7.0% | -6.3% | 0.0%
CC(C)CN1C(=O)C(=O)N(CC(=O)c2ccc[nH]2)C1=O | -10.2% | 4.8 | 19.6% | 8.0% | -5.5% | -7.2% | nt
CC1CCN(S(=O)(=O)N2CCCC(C(=O)NCc3ccccc3Cl)C2)CC1 (centres undefined) | -5.9% | -5.7 | 30.7% | -4.0%[57.1 µM] | 1.0% | -0.9% | nt
COc1cccc2c1C(=O)C[C@]1(CCCC[C@@H]1C)O2 | -3.5% | 2.1 | 65.1% | 57.2% | 22.3% | -6.2% | -5.2%
NS(=O)(=O)c1cc(C(=O)NC2CCSc3ccccc32)ccc1Cl (centres undefined) | ? | -84.1* | 2.24µM* | ? | 0.794µM* | 6.7µM* | 7.5%
O=C(O)c1cc([N+](=O)[O-])ccc1NCCc1ccccc1 | ? | -8.1 | -8.8% | ? | ? | 2.2% | nt
O=C1Nc2ccccc2C(=O)N2c3ccccc3NC(=O)C12 (centres undefined) | nt | -0.5 | nt | nt | nt | -3.5% | nt
CCNC(=O)NCc1cccc(Cl)c1 | 1.9% | nt | nt | nt | nt | nt | nt
COc1cc2c(C#CCCCO)c(-c3ccsc3)oc(=O)c2cc1OC | -0.1% | -6.7 | 32.1% | nt | -23.9% | -0.7% | nt
O=C1C=C(c2cccc(Br)c2)C[C@@H](c2ccc(Cl)cc2)C1 | -7.5% | 15.2 | 55.5% | nt | 5.7% | -3.9% | nt
Cc1onc(-c2c(F)cccc2Cl)c1C(=O)OCC(=O)NCc1ccco1 | -5.5% | -50.9* | 3.2% | ? | -35.2% | -15.8% | -5.0%
S=C(NCc1ccco1)NCc1ccco1 | nt | -75.7* | 35.5µM* | nt | 56.2µM* | 5.97µM* | -0.3%
Nc1nc(Nc2ccccc2F)sc1C(=O)c1ccccc1 | -17.1% | -90.8* | -12.5% | 44.7µM* | ? | -3.0% | 0.6%
COC(=O)CNC(=O)C1CCC(CNS(=O)(=O)c2cccc3nsnc23)CC1 (centres undefined) | -1.0% | 1.9 | 25.9% | 4.4% | -18.0% | 1.0% | nt
COc1ccccc1-c1nc2ccccc2n(CC(C)C)c1=O | nt | -71.8* | nt | nt | nt | 23.8µM* | -11.3%
SMILES | GCN5L2 inh | PI5P4Ka inh | HP1b binding inh | BAZ2B inh | JMJD2A Tudor inh | PLK1 PBD block | ADP-Glo counter
COc1cc(NC(=O)CCN2CC(C)OC(C)C2)cc(OC)c1 (centres undefined) | -2.1% | -6.6 | 14.4% | -27.6% | -10.5% | -12.9% | nt
O=c1c2ccccc2cnn1-c1nc2ccccc2[nH]1 | -1.2% | -50.1* | 36.0% | -9.7% | -19.2% | -27.0% | 25.1µM*
CC(=O)Nc1ccc(NC(=O)CSc2ccccn2)cc1 | -5.5% | 1.8 | 19.7% | 21.4% | -4.6% | -1.4% | nt
CC(C)(C)NC(=O)C(c1ccc(O)cc1)N(C(=O)CCC(=O)Nc1ccccn1)c1ccc(F)cc1 (centres undefined) | -5.7% | 1.4 | 17.0% | 5.1% | -4.9% | -0.1% | nt
COc1ccc2[nH]c(=O)c(CN(Cc3nnnn3Cc3ccco3)C3CCCCC3)cc2c1 | -20.2% | -59.1* | -26.2% | 50.1µM* | ? | ? | -4.1%
CCCCc1c(Cc2ccccc2)ncn1CCc1ccccc1OC | nt | -66.8* | nt | nt | nt | -25.6% | 2.2%
Cc1ccc(S(=O)(=O)c2nnn(CC(=O)Nc3ccccc3C)c2N)cc1 | -2.8% | nt | 17.0% | -7.1% | -21.2% | nt | nt
CCOC(=O)Cc1cc(=O)n2[nH]c(-c3ccccc3)c(-c3ccccc3)c2n1 | -6.8% | -50.2* | 25.3% | 1.4% | -19.2% | -27.5% | 3.2%
O=C(O)C(=Cc1ccncc1)c1cccc2ccccc12 | nt | -2.4 | nt | nt | nt | -5.7% | nt
CC(C)N=c1c([N+](=O)[O-])nn(C)n1O | -14.3% | 5.3 | 42.0% | -20.4% | -7.4% | -15.4% | nt
COc1ccccc1CNc1nc(Nc2cccc(-c3cnco3)c2)c2sccc2n1 | nt | nt | nt | nt | nt | -4.3% | -3.1%
Cc1c(Cl)cccc1NC(=O)C1CCN(c2nc3ccccc3[nH]2)CC1 | -5.8% | nt | 15.1%[57 µM] | -12.1% | -21.1% | nt | nt
O=C(Nc1ccc(C(=O)N2CCOCC2)cc1)C1CC1 | nt | 5.8 | 49.6% | nt | -11.6% | -5.7% | nt
O=C(CCS(=O)(=O)c1cc(Br)cc2c1N(C(=O)C1CC1)CC2)Nc1ccc(F)cc1 | -0.1% | nt | 19.5% | -5.7% | -15.8% | nt | nt
COC(=O)CC1C(=O)NCCN1C(=O)c1sc2ccccc2c1Cl (centres undefined) | -13.9% | -2.4 | 41.2% | -0.1% | -10.3% | -3.8% | nt
